From PubChem
An excerpt weighted towards active compounds, which were near 6.7% of everything screened.
PINK1 modulator: PINK1 expression modulation | 410,000 compounds, 0.2% hits | PINK1 immunofluorescence, high-content cytometry, 24 h | AID 624263 | Potency, µM (titrated, usually from 76.6 µM), usual class: activators; active = well fitted activation curve with a large enough effect; inconclusive = small, poorly fitted or top-dose-only effect; cell line not stated here; note: nearly all actives have a fitted effect of over 65% in size
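Stable cell line, 250 cells/well, 12 h attachment; compounds pinned at 5 concentrations, 24 h; CCCP control. Fixed with nuclear dye, primary antibodies 12 h at 10 degrees C, secondary plus cell stain; laser-scanning cytometer read.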
KB-V1 cytotox: KB-V1 MDR subline cytotoxicity; KB-V1 MDR cells viability, CellTiter-Glo, 72 h; Potency, µM (titrated, usually from 46.1 µM), most hits filed as cytotoxic; 400,000 compounds, 3.4% hits; AID 1347076; note: nearly all actives have a fitted effect of over 60% in size
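KB-V1, DMEM (no phenol red) + 10% FBS; cpd pin-transferred, titration series; 72 h, 37 degrees C; CellTiter-Glo, luminescence. Data normalized, curve-fit.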
MCF10A rereplic: induces DNA re-replication in MCF 10a normal breast cells; MCF 10A DNA re-replication, Hoechst nuclear intensity, 48 h; Potency, µM (doses to about 46.1 µM), usual class: activators; 350,000 compounds, 2.9% hits; note: nearly all actives have a fitted effect of over 50% in size
SW480 rerep: inducers of DNA re-replication in SW480 colon cancer cells | SW480 DNA re-replication, Hoechst DNA content imaging, 48 h | Potency, µM (top dose mostly 46.1 µM), usual class: activators | 340,000 compounds, 1.8% hits | AID 624297; note: nearly all actives have a fitted effect of over 55% in size
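Image-based read-out: total Hoechst fluorescence of nuclei (405 nm excitation, 500-530 nm emission), with hits raising the fraction of high-intensity nuclei. SW480 colon cells incubated 48 hr with compounds at 37 C.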
KB-3-1 tox: KB-3-1 parental cell cytotoxicity; KB-3-1 viability, CellTiter-Glo ATP luminescence, 72 h; Potency, µM (series often up to 46.1 µM), most hits filed as cytotoxic; 400,000 compounds, 1.4% hits; AID 1347075; note: nearly all actives have a fitted effect of over 60% in size
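Multi-concentration cytotoxicity screen in KB-3-1 cells grown in DMEM lacking phenol red with 10% FBS. After 72 h at 37 °C with compound, ATP-dependent luminescence was recorded.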
A number is an active result; [ ] = dose if it differs, or a comment. Unless noted, calls come from the whole dose curve; as a rule, active = well fitted curve in the direction sought with a large enough effect; inconclusive = small, poorly fitted or top-dose-only effect, or another doubt; inactive = no such curve, though single readings can be large; an effect the other way counts as inactive or inconclusive.

COc1ccc(COc2ccc3c(C)cc(=O)oc3c2)cc1 was read as PINK1 modulator inactive, KB-V1 cytotox inactive, MCF10A rereplic inactive, SW480 rerep inactive and KB-3-1 tox inactive.
Screening Oc1c(Cl)cc(Cl)cc1C1=NNC(c2ccc(Cl)cc2)C1 (configuration not stated) returned PINK1 modulator inactive, KB-V1 cytotox inconclusive, MCF10A rereplic 16µM, SW480 rerep inconclusive and KB-3-1 tox inactive.
O=C(Cn1c(SCC(=O)Nc2ccc(F)cc2)nc2ccccc21)NCc1ccccc1Cl was read as PINK1 modulator inactive, KB-V1 cytotox inconclusive and KB-3-1 tox inactive.
Screening Cc1noc(/C=C/N(C)C)c1S(=O)(=O)N1CCCC(C(=O)Nc2ccccc2F)C1 (configuration not stated) returned PINK1 modulator inactive, KB-V1 cytotox inactive, MCF10A rereplic 23µM, SW480 rerep inconclusive and KB-3-1 tox inactive.
`Cc1[nH]n(-c2ccccc2)c(=O)c1C(=O)c1ccccc1` gave PINK1 modulator inactive, KB-V1 cytotox inconclusive, MCF10A rereplic inconclusive, SW480 rerep inactive and KB-3-1 tox inconclusive.
`Cc1ccc(/C=N/NC(=O)c2n[nH]c3c2CCCC3)cc1` gave PINK1 modulator inactive, KB-V1 cytotox 1.16µM, MCF10A rereplic inconclusive, SW480 rerep 0.731µM and KB-3-1 tox inconclusive.
Screening CN1CCc2nc(NC(=O)COc3ccc4ccccc4c3)sc2C1 returned PINK1 modulator inactive, KB-V1 cytotox inconclusive, MCF10A rereplic 13µM, SW480 rerep inconclusive and KB-3-1 tox inconclusive.
CN(C)c1ccc(/C=N/NC(=O)c2ccc3c(c2)OCCO3)cc1 was read as PINK1 modulator inactive, KB-V1 cytotox inactive, MCF10A rereplic inactive, SW480 rerep inactive and KB-3-1 tox inactive.
CN1CCCC(CC2c3ccccc3Sc3ccccc32)C1 (configuration not stated) was read as PINK1 modulator inactive, KB-V1 cytotox 18.4µM, MCF10A rereplic inactive, SW480 rerep inactive and KB-3-1 tox inactive.
Screening O=C1C2C3C=CC(C3)C2C(=O)N1CCCCCCN1C(=O)C2C3C=CC(C3)C2C1=O (configuration not stated) returned PINK1 modulator inactive, KB-V1 cytotox 18µM, MCF10A rereplic inactive, SW480 rerep inactive and KB-3-1 tox inconclusive.
Cn1nc(CC(=O)Nc2ccc3c(c2)OCCO3)c2ccccc2c1=O was read as PINK1 modulator inactive, KB-V1 cytotox inactive, MCF10A rereplic inactive, SW480 rerep inactive and KB-3-1 tox inconclusive.
For CCOC(=O)N1CCN(C(=O)C(CC(C)C)NS(=O)(=O)c2ccc(C)cc2)CC1 (configuration not stated) the results were PINK1 modulator inactive, KB-V1 cytotox inactive, MCF10A rereplic inactive, SW480 rerep inactive and KB-3-1 tox inactive.
O=[N+]([O-])c1ccc(O)c(/C=N\N=C2c3ccccc3-c3ccccc32)c1 was read as PINK1 modulator 10µM, KB-V1 cytotox 13µM, MCF10A rereplic inconclusive, SW480 rerep inconclusive and KB-3-1 tox 8.2µM.
`OC(CN1CCCCCC1)CN(c1ccccc1)c1ccccc1` (configuration not stated) gave PINK1 modulator inactive, KB-V1 cytotox inactive, MCF10A rereplic inactive, SW480 rerep inactive and KB-3-1 tox inconclusive.
For Cc1cccc(NC(=O)c2cc(=O)c3ccccc3o2)c1 the results were PINK1 modulator inactive, KB-V1 cytotox inconclusive, MCF10A rereplic inactive, SW480 rerep inactive and KB-3-1 tox inactive.
For COc1ccccc1NC(=O)c1csc2c1CCCC2 the results were PINK1 modulator inactive, KB-V1 cytotox 16.4µM, MCF10A rereplic inactive, SW480 rerep inactive and KB-3-1 tox inactive.
For CCC(=O)N1CCc2cc(Br)cc(S(=O)(=O)CCC(=O)N3CCN(c4cccc(C(F)(F)F)c4)CC3)c21 the results were PINK1 modulator inactive, KB-V1 cytotox inactive and KB-3-1 tox inactive.
O=C(CN(c1ccc(Br)cc1)S(=O)(=O)c1ccc(Cl)c([N+](=O)[O-])c1)NCC1CCCO1 (configuration not stated) was read as PINK1 modulator inactive, KB-V1 cytotox inconclusive, MCF10A rereplic 16.4µM, SW480 rerep inconclusive and KB-3-1 tox inactive.
CCCCCCN1C[C@H](O)[C@@H](n2cc(-c3ccc(F)cc3)nn2)C[C@@H]1c1ccc(Cl)cc1 was read as PINK1 modulator 15.8µM, KB-V1 cytotox inconclusive and KB-3-1 tox 18.4µM.
Screening C[S+](C)CC(=O)c1ccc2ccccc2c1 returned PINK1 modulator inactive, KB-V1 cytotox inconclusive and KB-3-1 tox inactive.
Screening Cc1ccc(Nc2nc(CSc3nnnn3-c3ccccc3)cs2)cc1 returned PINK1 modulator inactive, KB-V1 cytotox 15µM, MCF10A rereplic inactive, SW480 rerep inactive and KB-3-1 tox inconclusive.
Screening Nc1c(C(=O)N2CCCC2)sc2nc3c(cc12)CCCCCC3 returned PINK1 modulator inactive, KB-V1 cytotox inconclusive, MCF10A rereplic 15µM, SW480 rerep inactive and KB-3-1 tox inactive.
Nc1nnnn1/N=C/c1ccc(Br)cc1 was read as PINK1 modulator inactive, KB-V1 cytotox inactive, MCF10A rereplic inconclusive, SW480 rerep inactive and KB-3-1 tox inactive.
For COc1cccc(OCC(Cn2cnc3ccccc32)OC(C)=O)c1 (configuration not stated) the results were PINK1 modulator inactive, KB-V1 cytotox 16.4µM, MCF10A rereplic inactive, SW480 rerep inactive and KB-3-1 tox inactive.
Cc1ccc(-n2nc3c(c2NC(=O)c2cccs2)CS(=O)(=O)C3)c(C)c1 was read as PINK1 modulator inactive, KB-V1 cytotox inactive, MCF10A rereplic inactive, SW480 rerep inactive and KB-3-1 tox inactive.
Screening COc1cccc(OC)c1C(=O)Nc1nc2c(s1)CCc1ccccc1-2 returned PINK1 modulator inactive, KB-V1 cytotox inactive and KB-3-1 tox inactive.
CC(C)c1ccc(NC(=O)COC(=O)Cn2cnc3c2c(=O)n(C)c(=O)n3C)cc1 was read as PINK1 modulator inactive, KB-V1 cytotox inconclusive and KB-3-1 tox inactive.
`COC(=O)Cc1cc(=O)oc2cc(O)ccc12` gave PINK1 modulator inactive, KB-V1 cytotox inactive, MCF10A rereplic 16.4µM, SW480 rerep 18.4µM and KB-3-1 tox inactive.
Screening O=S(=O)(c1cccs1)N1CCN(Cc2nc3ccccc3s2)CC1 returned PINK1 modulator inactive, KB-V1 cytotox 23µM, MCF10A rereplic inactive, SW480 rerep inactive and KB-3-1 tox inactive.
Screening Cc1cc(N(C)Cc2ccccc2)n2nc(-c3ccc(C(C)(C)C)cc3)nc2n1 returned PINK1 modulator inactive, KB-V1 cytotox inactive and KB-3-1 tox inactive.
Fc1ccccc1CSc1nnc(-c2cccnc2)o1 was read as PINK1 modulator inactive, KB-V1 cytotox inactive, MCF10A rereplic inactive, SW480 rerep inactive and KB-3-1 tox inactive.
Screening COc1cc(/C=C/C(=O)N2C(=O)c3cccc(N)c3C2=O)cc(OC)c1OC returned PINK1 modulator inactive, KB-V1 cytotox inactive, MCF10A rereplic 9.2µM, SW480 rerep inconclusive and KB-3-1 tox inactive.
COC(=O)c1sccc1NC(=O)CSc1ccc(Cl)cc1 was read as PINK1 modulator inactive, KB-V1 cytotox 23.1µM, MCF10A rereplic inactive, SW480 rerep inactive and KB-3-1 tox inactive.
`COc1ccc(NC(=O)CN2C(=O)C(C)Oc3ccccc32)cc1` (configuration not stated) gave PINK1 modulator inactive, KB-V1 cytotox inconclusive, MCF10A rereplic inactive, SW480 rerep inactive and KB-3-1 tox inactive.
